Compound activity deposited in PubChem by The Scripps Research Institute Molecular Screening Center.
Only some compounds are listed: those with a hit (about 4.1% of all), similar ones and a draw of the others.
LEDGF integ inh – blocks HIV-1 LEDGF/p75-dependent DNA integration | TR-FRET IN-LEDGF/p75 DNA integration, Eu/Cy5 | inhibition, % at 3.7 µM | 370,000 tested, 0.64% active;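 active = inhibition above the screen-wide mean plus 3 SD, cut at about 13% in these data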;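 note: signal is the Cy5 over europium emission ratio at 671 and 618 nm; 0% = plate median of compound wells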
UHRF1 binding – human UHRF1 methylated DNA binding inhibitors; Q96T88; UHRF1 binding to methylated oligo, TR-FRET; inhibition, % at 4.4 µM; 370,000 tested, 0.75% active; in the data active = inhibition above about 21%;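 note: UHRF1 SRA domain binding a hemimethylated CpG hairpin DNA probe; 0% = median of test compound wells and 100% = reference inhibitor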
PRMT1 inh – inhibitors of human PRMT1; 370,000 tested, 1.3% active; inhibition, % at 2.79 µM; AID 652257; recombinant PRMT1, activity-based probe fluorescence polarization; Q99873;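 active = inhibition above about 21% made by adding two undisclosed values, limit read from the data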
rCAG binder – binds r(CAG) RNA repeats; 370,000 tested, 1.3% active; r(CAG) RNA repeat, TO-PRO-1 dye displacement fluorescence; AID 651821; inhibition, % at 3 µM;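 active = inhibition above the plate cutoff, the mean of all test compounds on that plate plus 3 SD, cut at about 35% in these data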;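 note: 0% = DMSO alone and 100% = 100 µM mitoxantrone as full dye displacement; higher means more dye released from RNA so lower well fluorescence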
ABHD5-PLIN5 inh – blocks binding of human ABHD5 to perilipin-5; Q00G26+Q8WTS1; Split G. princeps luciferase complementation, luminescence, 4 h; inhibition, % at 4 µM; 360,000 tested, 0.78% active; AID 602281;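 active = inhibition above the mean inhibition across every tested compound plus 3 SD, cut at about 22% in these data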;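 note: 0% = DMSO only wells and the 100% control is not disclosed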
MBD2 DNA inh – blocks human MBD2 binding to methylated DNA; Q9UBB5; TR-FRET, MBD2 binding to methylated oligonucleotide; inhibition, % at 4.4 µM; 370,000 tested, 0.31% active; AID 686964; in the data active = inhibition above about 13%
Target sequence (Q9UBB5 whole entry, looked up): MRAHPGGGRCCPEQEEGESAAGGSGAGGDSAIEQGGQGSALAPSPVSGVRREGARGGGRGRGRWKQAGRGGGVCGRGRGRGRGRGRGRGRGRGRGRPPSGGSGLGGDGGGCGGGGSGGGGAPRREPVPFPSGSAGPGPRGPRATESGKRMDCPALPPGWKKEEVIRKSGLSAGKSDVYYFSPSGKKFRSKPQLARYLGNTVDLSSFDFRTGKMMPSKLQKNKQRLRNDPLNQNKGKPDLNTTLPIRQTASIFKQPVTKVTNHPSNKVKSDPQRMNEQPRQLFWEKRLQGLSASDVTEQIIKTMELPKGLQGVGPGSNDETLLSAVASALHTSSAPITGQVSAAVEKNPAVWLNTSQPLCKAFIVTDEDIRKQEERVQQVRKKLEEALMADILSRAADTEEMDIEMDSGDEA
* hit, by the source's call; / = no result shown.

SMILES | LEDGF integ inh | UHRF1 binding | PRMT1 inh | rCAG binder | ABHD5-PLIN5 inh | MBD2 DNA inh
O=C(/C=C/c1ccc(-c2ccccc2)o1)c1ccccc1 | -2 | 0 | 25* | 22 | 11 | -2
Cn1cccc1C(=O)N1CCN(S(=O)(=O)c2ccc(C(C)(C)C)cc2)CC1 | 0 | -2 | -1 | 3 | / | 3
O=C1C(Cl)=C(N2CCOCC2)C(=O)N1c1cccc(Cl)c1 | 1 | 0 | 22* | 1 | 15 | -2
CC(C)CC(=O)/C(=C\c1ccc(Cl)cc1Cl)n1cncn1 | / | / | / | / | 95* | /
CC1(C)CC(=O)C=C(Nc2ccccc2NC(=O)c2cc(F)ccc2F)C1 | 1 | -4 | 2 | -2 | / | -2
COc1ccc(CN2C(=O)[C@]3(NCCc4c3[nH]c3ccc(OC)cc43)c3cc(F)ccc32)cc1 | 5 | 1 | -8 | 6 | / | 6
COc1cccc2c(SCC(=O)N/N=C/c3ccc(O)c(O)c3)cc(C)nc12 | 10 | 8 | 29* | 17 | -1 | 0
COC(=O)c1ccc(S(=O)(=O)N2CCC(NC(=O)CCc3ccccc3)CC2)cc1 | 1 | 0 | 2 | 2 | / | -1
CCN1C(=O)Cc2cc(S(=O)(=O)N3CCOCC3)ccc21 | -1 | -5 | 1 | 5 | -8 | -6
COc1cc(NC(=O)c2cc3ccccc3cc2O)c(OC)cc1Cl | -2 | 0 | 2 | 47* | -17 | 3
CSc1sc(C(=O)O)c2c1C(=O)CC(C)(C)C2 | 1 | 4 | 6 | 3 | 4 | 5
CC(C)Cc1cc(C(=O)Nc2ccc(F)cc2F)no1 | 3 | 24* | -2 | 0 | 5 | 0
Cc1cc(=O)[nH]c(SCC(=O)c2ccc(O)c(O)c2)n1 | 10 | 2 | 8 | 0 | 2 | -7
CCCC1(c2ccccc2)NC(=O)N(CC(=O)Nc2cc(C)on2)C1=O (configuration not stated) | -3 | 2 | -1 | -4 | -5 | 6
COC(=O)C1=C(C)N(C)C(=NCc2cccc(C(F)(F)F)c2)NC1c1ccc(C(F)(F)F)cc1 (configuration not stated) | 2 | 2 | -1 | 6 | / | 0
C=C1C(=O)C23CCC4C(C)(C(=O)OC)CCCC4(C)C2CCC1(O)C3 (configuration not stated) | -2 | 3 | 29* | 2 | 72* | -1
CCOC(=O)[C@@]12CN(C(=O)OC(C)(C)C)CC=C1N(Cc1ccc(OC)cc1)C(=O)[C@H]2CC(=O)NCCCCc1ccccc1 | 0 | -2 | 2 | 1 | / | -5
COc1ccccc1CCn1cnc(-c2ccc(Br)cc2)c1CC(C)C | 1 | -3 | 6 | 0 | / | -6
CN(C)C/C=C/C(=O)Nc1cccc(-c2c[nH]c3ncnc(Oc4ccc(NC(=O)CC(=O)Nc5ccc(F)cc5)cc4F)c23)c1 | / | / | / | / | 24* | /
CCCC(=O)OC[C@H]1CN(C2CCCC2)S(=O)(=O)c2c(Oc3ccc(F)cc3)cccc2O1 | 1 | 1 | 1 | 2 | / | -4
O=C(CO)N/N=C/c1ccccc1F | -1 | -1 | 1 | 36* | 1 | 1
COc1ccc(-c2cc(-c3n[nH]c(=S)n3-c3cc(OC)ccc3OC)[nH]n2)cc1 | 4 | 2 | 25* | 18 | -15 | -1
N=C1/C(=C\c2ccc(OC(=O)c3ccccc3)cc2)C(=O)N=C2SC(N3CCOCC3)=NN12 | 1 | 3 | 8 | 42* | 3 | 7
COc1ccc([C@H](C#Cc2ccccc2)CC(=O)O)cc1OC1CCCC1 | -2 | 2 | 0 | 20 | / | -2
COc1ccc(CN(C(=O)c2cc(=O)c3ccccc3o2)C2CCS(=O)(=O)C2)cc1OC (configuration not stated) | 2 | 22* | -2 | -1 | -3 | 9
SMILES | LEDGF integ inh | UHRF1 binding | PRMT1 inh | rCAG binder | ABHD5-PLIN5 inh | MBD2 DNA inh
CN(C)c1cccc(N(C)C)c1CNC(=O)NC(=O)c1c(F)cccc1F | -1 | 28* | 0 | -10 | -7 | 1
O=C(c1ccco1)N(Cc1cccc(F)c1)C1CCS(=O)(=O)C1 (configuration not stated) | -4 | 21* | -1 | 0 | 4 | 6
Cc1ccc(NC(=O)/C=C\C(=O)NCC(=O)O)cc1 | 1 | -2 | 24* | -2 | 3 | -2
COc1ccccc1CNC(=O)N(CCc1c(C)[nH]c2ccccc12)Cc1cccs1 | -3 | 3 | 0 | 8 | / | -3
C[C@@H]1CN(C(=O)OC(C)(C)C)CCN1c1ccc(Br)c(C#N)c1 | 0 | -3 | -4 | -1 | / | 2
CC1(C)CC2CN(Cc3ccccc3)S(=O)(=O)N2C1 (configuration not stated) | -3 | 0 | 2 | / | / | -2
COc1ccc(Cc2nnc(NC(=O)C3CCCO3)s2)cc1OC (configuration not stated) | -1 | -1 | 0 | 0 | 4 | 2
O=C(CCC1CCCCC1)Nc1nncs1 | -1 | 26* | 0 | 0 | 0 | -4
O=C(NCCc1ccccn1)c1ccc2c(c1)ncn2C1CCCCC1 | 0 | 0 | 1 | 3 | / | -2
CC(C)(C)SCCNS(=O)(=O)c1ccc(F)cc1 | -2 | 24* | -2 | -5 | -7 | 1
Cc1ccc(CNCCNCCO)s1 | -4 | 22* | 1 | -1 | 1 | 12
Cc1ccc(CSc2nc3c(c(=O)[nH]2)CCC3)cc1 | 2 | 58* | -3 | -3 | 3 | 1
CCOC(=O)N1CCN(CCC(=O)c2ccc(Cl)cc2)CC1 | -5 | 0 | 1 | 1 | 1 | -4
CSc1ccccc1C(=O)NCc1ccccc1C | -5 | 22* | 4 | -4 | -1 | 4
CC(=O)N1CCc2cc(S(=O)(=O)NC3CCN(C(=O)C(C)(C)C)CC3)ccc21 | -3 | -2 | 6 | 1 | / | 1
Cc1cc2nc(-c3ccccc3)c(Cc3cccc(Cl)c3)n2c(C)c1Br | 1 | 7 | 3 | 52* | -1 | 1
O=C(O)c1ccc(COc2ccc3ccccc3c2/C=C2/NC(=O)N(c3ccccc3)C2=O)cc1 | 2 | -2 | 0 | 74* | 3 | -3
